PubChem BioAssay AID1159580 (chemical genetic matrix, 2015)
About 2,000 (36%) of roughly 5,500 compounds were called active. Inconclusive results (about 18%) are left out. Cut-off read from the data, not from the text of the source: active = normalized growth mostly below about 0.91 (no sharp cut-off); inconclusive = no clear call, values can overlap the other calls; inactive = mostly above about 0.92. Some of the results follow.

Assay: chemical genetic growth profiling, strain panel (AID 1159580);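 note: tested at 20 µM; growth read once vehicle control cultures reached saturation at 30 °C; 1 = growth at the plate median or of vehicle wells; lower values mean less growth of the strain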
Conditions: S. cerevisiae deletion strains, growth OD

Measured: normalized growth

CCN1CCC[C@H]1CNC(=O)c1c(O)c(Cl)cc(Cl)c1OC
inactive: locus YAL040C, strain CLN3, stronger effect = lower value 1.01 | locus YCL061C, strain MRC1 (second series), stronger effect = lower value 1 | locus YDR363W, strain ESC2, stronger effect = lower value 1.03 | locus YER002W, strain NOP16, stronger effect = lower value 0.998 | locus YGR229C, strain SMI1, stronger effect = lower value 1.02 | locus YMR263W, strain SAP30, stronger effect = lower value 1.01 | locus YMR307W, strain GAS1, stronger effect = lower value 1 | locus YNL128W, strain TEP1, stronger effect = lower value 1.03 | locus YNL175C, strain NOP13, stronger effect = lower value 1.01 | locus YNL197C, strain WHI3, stronger effect = lower value 1.01 | locus YNL224C, strain SQS1, stronger effect = lower value 1.03 | locus YNL322C, strain KRE1, stronger effect = lower value 1.02 | locus YOR083W, strain WHI5 (second series), stronger effect = lower value 1.02 | locus YPL241C, strain CIN2, stronger effect = lower value 0.996
